Consider 97 compounds from PubChem BioAssay AID686971 (National Center for Advancing Translational Sciences (NCATS), 2013).

Out of some 360,000 compounds screened, about 7,500 (2.1%) were called active. Another 8% or so got no clear call; they are omitted. The call rests on the fitted dose curve; in most records, active means well fitted cell-killing curve with a large enough effect; inconclusive means small, poorly fitted or top-dose-only effect, or effect the other way, or another doubt; inactive means no such curve, though single readings can be large or run the other way. The entries come from a sample that favours actives as a whole. Entries that show only a call come without a potency.
Potency means the concentration at half of the fitted maximal effect.

The nature of this assay: qHTS for induction of synthetic lethality in tumor cells producing 2HG: qHTS for the HT-1080-IDH1KD cell line. The conditions noted are these: HT-1080 IDH1 knockdown viability, ATP luminescence, 48 h; series mostly up to 46.1 µM. The procedure, abridged: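 Knockdown cells (IDH1KD HT-1080) received compounds 2 h after plating at 750 cells/well and were kept 48 h at 37 °C in 5% FBS RPMI. A CellTiter-Glo luminescence read gave % activity for curve fitting.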
Background: qHTS replaces the single test concentration by a dilution series.
For the compound `N#Cc1cccc(NC(=O)COC(=O)c2ccccc2C(=O)c2ccc(Cl)c([N+](=O)[O-])c2)c1`, the Potency is 5.17 µM (active).

As to `COc1ccc(S(=O)(=O)N2CCN(CC(=O)N3CCNC3=O)CC2)cc1OC`, the Potency result was “inactive”.

With `COc1ccc(NC(=O)C(=O)NCC(=O)Nc2cccc(C(F)(F)F)c2)cc1`, the Potency result is “inactive”.

Consider `Cc1nc2ccccc2nc1CC(O)(c1ccccc1)c1ccccc1`, for which the Potency result is “inactive”.

Regarding `Cc1ccc(NNC(=O)c2cccs2)cc1Cl`, the Potency was 5.8 µM (active).

On to `CCc1ccc(C(CNc2nc(C(F)(F)F)nc3ccccc23)N(C)C)cc1` (configuration not stated), for which the Potency is 20.6 µM (active).

On to `CCOc1ccc(CCN2C(=O)C(=O)N([C@@H](Cc3ccc(O)cc3)CN3CCC[C@H]3CN3C(=O)C(=O)NC[C@@H]3CC(C)C)C[C@@H]2Cc2ccccc2)cc1`, for which the Potency result is “inactive”.

On to `Cc1ccc(-c2nc3c(C)cc(Br)cn3c2Cc2ccccc2)cc1`, for which the Potency result is “inactive”.

With `CC(C)[C@H](NC(=O)c1ccccc1F)C(=O)Nc1cccc(S(=O)(=O)N2CCOCC2)c1`, the Potency result was “inactive”.

As for `CN(C)c1cccc(NC(=O)c2ccc(-c3ccc(F)c(F)c3)c3ccoc23)c1`, the Potency result is “inactive”.

For `COc1ccc(C(C)(O)c2nc(-c3ccc(C)c(C)c3)cs2)cc1` (configuration not stated), the Potency entry was “inactive”.

On to `Cc1onc(NC(=O)c2ccc([N+](=O)[O-])o2)c1Br`, for which the Potency result is “inactive”.

For the compound `CC1(Oc2ccc(Cl)cc2)CCN(Cc2csc3ccccc23)C1` (configuration not stated), the Potency result is “inactive”.

As to `CSCc1nnc(NC(=O)c2ccc(S(=O)(=O)N3CCCCC3C)cc2)o1` (configuration not stated), the Potency result is “inactive”.

As to `Fc1ccc(NC(=S)N2CCc3[nH]c4ccccc4c3C2)cc1`, the Potency result is “inactive”.

`COC(=O)[C@@]12C[C@@H](CC(=O)N3CCCCC3)C(=O)N(Cc3ccc4c(c3)OCO4)C1=CCC(C)(C)C2`: the Potency entry was “inactive”.

Regarding `C[C@H]1NS(=O)(=O)c2cc(Cl)ccc2O[C@@H]1c1ccccc1`, the Potency result is “inactive”.

On to `CCOC(=O)C1CCCN(C(=O)/C=C/c2ccc(OC)cc2)C1` (configuration not stated), for which the Potency entry is “inactive”.

Consider `Cc1cccc(C)c1NC(=O)C(c1cccc2ccccc12)n1c(=O)c(-c2ccco2)nc2ccccc21` (configuration not stated), for which the Potency entry was “inactive”.

Consider `CCCOc1ccc(C2NC(=O)NC(c3ccccc3)=C2C(C)=O)cc1OCC` (configuration not stated), for which the Potency result is “inactive”.

For `O=C(CSc1ccccc1)Nc1ccc(C(=O)Nc2cccc(O)c2)cc1`, the Potency entry was “inactive”.

For the compound `CC[n+]1cc(C)ccc1/C=C/c1ccc(N(C)C)cc1`, the Potency was 7.31 µM (active).

With `Cn1cccc1/C=N/NC(=O)c1ccc(OC(F)(F)C(F)F)cc1`, the Potency result is “inactive”.

For the compound `COc1ccc(NC(=O)/C(C#N)=C\c2cc(OC)c(OCc3ccc(C(=O)O)cc3)cc2Br)cc1`, the Potency entry was “inactive”.

Turning to `COc1ccc(C(CCN(Cc2ccc(OC)c(OC)c2)C(=O)CCl)c2ccccc2)cc1` (configuration not stated), the Potency was 16.4 µM (active).

For `CC(C)NC(=O)N1Cc2cc(C(=O)NCC(F)(F)F)nc(-c3cccc(-c4cc5ccccc5o4)c3)c2[C@@H]1CCO`, the Potency result is “inactive”.

In the case of `COc1ccc2nc(/N=C(\N)NC(=O)Nc3ccccc3)nc(C)c2c1`, the Potency result is “inactive”.

For `CC(C)(C)c1ccc(C(=O)NCC(=O)OCN2C(=O)c3ccccc3C2=O)cc1`, the Potency entry was “inactive”.

`COc1ccc(OC)c(NC(=O)C2(C)CCN2C(=O)Cc2ccccc2)c1` (configuration not stated): the Potency entry was “inactive”.

For the compound `COc1ccc(NC(=O)c2sc(=O)n(Cc3ccc(S(=O)(=O)N(C)C)cc3)c2C)cc1`, the Potency result was “inactive”.

For the compound `COc1ccc(NC(=S)NCc2cccs2)c(OC)c1`, the Potency result was “inactive”.

`COc1ccc(/C=N/NC(=O)CNC(=O)c2ccc(S(=O)(=O)N3CCCC3)cc2)c(OC)c1`: the Potency entry is “inactive”.

`O=C(C[C@H]1C[C@@H]2c3cc(NC(=O)C4CCC4)ccc3O[C@@H]2[C@H](CO)O1)NC1CCCCC1`: the Potency entry was “inactive”.

Consider `CCn1c(SCC(=O)N2CCCC2=O)nc2ccccc21`, for which the Potency result is “inactive”.

As to `CC(C)(C)CC(=O)Nc1nnc(SCC(=O)NCc2cccs2)s1`, the Potency entry is “inactive”.

Consider `Cc1cccc(-c2nc(Nc3ccc(O)cc3)c3ccccc3n2)c1`, for which the Potency was 11.6 µM (active).

Consider `COc1ccc2nc(-c3ccccn3)ccc2c1`, for which the Potency result was “inactive”.

On to `COc1ccc(C2=NOC(C(=O)NCc3ccco3)C2)cc1OC` (configuration not stated), for which the Potency was 4.47 µM (active).

As to `NC(c1csc(NC(=O)Nc2cccc(C(F)(F)F)c2)n1)C1CCCCC1` (configuration not stated), the Potency was 14.6 µM (active).

As for `O=C1CCC(=O)N1CCC(=O)N(C(=O)NC1CCCCC1)C1CCCCC1`, the Potency result was “inactive”.

For the compound `CC1CC(C)CN(CCOc2cccc3ccccc23)C1` (configuration not stated), the Potency result is “inactive”.

`O=C(NCc1cccnc1)C(=O)Nc1nc(-c2ccccc2)cs1`: the Potency is 4.61 µM (active).

Take `O=C(COC(=O)Cc1ccc(Cl)cc1Cl)NCc1ccco1`: the Potency result was “inactive”.

Turning to `O=[N+]([O-])c1ccc(N=Cc2c(O)ccc3ccccc23)cc1`, the Potency is 9.2 µM (active).

`O=C(Cc1ccc(Br)cc1)NCCc1ccccc1`: the Potency entry is “inactive”.

Consider `COC(=O)c1cc(NC(=O)Cc2ccccc2[N+](=O)[O-])ccc1Cl`, for which the Potency entry is “inactive”.

Consider `CC1(C(=O)NS(=O)(=O)c2ccccc2)CCN1C(=O)c1ccccc1` (configuration not stated), for which the Potency entry was “inactive”.

In the case of `CCCCCC(=O)N1C[C@H](O)[C@@H](n2cc(COC(=O)c3ccccc3)nn2)C[C@@H]1c1ccc(C)cc1`, the Potency result is “inactive”.

In the case of `CCOC1=C2CN(S(=O)(=O)c3ccc(C)cc3)[C@H](c3cccs3)C[C@H]2[C@H]2C(=O)N(c3ccccc3)C(=O)[C@H]2C1`, the Potency result is “inactive”.

`O=C(NCc1ccc(F)cc1)c1cc(C2CCCCN2C(=O)c2ccccn2)on1` (configuration not stated): the Potency entry was “inactive”.

Take `CCCNC(=O)C1(C)CCN(Cc2csc(-c3ccc(Cl)cc3)n2)C1` (configuration not stated): the Potency result is “inactive”.

Consider `COc1cccc(NC(=O)C2(C)CCN2Cc2ccccc2Cl)c1` (configuration not stated), for which the Potency entry was “inactive”.

Consider `COc1cc(OC)c2c(-c3cccc(-c4cccc(N)c4)c3)cc(=O)oc2c1`, for which the Potency was 5.17 µM (active).

As for `COc1ccc2sc(N(CCCN(C)C)C(=O)c3ccc(S(=O)(=O)N(C)C4CCCCC4)cc3)nc2c1`, the Potency result was “inactive”.

On to `COCC1CCCCN1C(=O)c1cc(COc2ccc(C)c(C)c2)on1` (configuration not stated), for which the Potency result is “inactive”.

In the case of `CCOC(=O)C1CCN(c2c(Nc3cc(C)cc(C)c3)c(=O)c2=O)CC1`, the Potency was 4.61 µM (active).

With `O[C@H]1CN(Cc2cccs2)[C@@H](c2ccc(Cl)cc2)C[C@@H]1n1cc(C2CC2)nn1`, the Potency entry is “inactive”.

Take `COc1ccc(C(=O)N/N=C2\CCS(=O)(=O)c3ccc(F)cc32)cc1OC`: the Potency was 20.6 µM (active).

In the case of `Fc1cnc(N2CCOCC2)nc1NCc1ccccc1`, the Potency result was “inactive”.

As for `CCOC(=O)C1CCCN(C(=O)c2cccc3ccccc23)CC1` (configuration not stated), the Potency entry was “inactive”.

In the case of `O=C(NOCc1ccccc1)c1cccc([N+](=O)[O-])c1`, the Potency entry is “inactive”.

For the compound `Cc1nc(-c2ccc(Cl)cc2)sc1C(=O)CBr`, the Potency result was “inactive”.

With `CCc1cc(C(=O)N(CC)CC(=O)Nc2c(F)cccc2F)sc1C`, the Potency entry was “inactive”.

Take `Cc1ccc2cccc([N+](=O)[O-])c2n1`: the Potency result is “inactive”.

Consider `Cc1ccc(-c2ccc(CN3C(C)C(=O)N(Cc4cn(CCC5OCCCO5)nn4)CCS3(=O)=O)cc2)cc1` (configuration not stated), for which the Potency entry was “inactive”.

In the case of `COc1ccc(/C=C2\SC(=S)N(CCC(=O)N3CCOCC3)C2=O)cc1OC`, the Potency entry was “inactive”.

With `CN(C)CCNC(=O)Nc1cccc(Cl)c1Cl`, the Potency result is “inactive”.

Regarding `Cc1nc(/N=C(\N)NC(=O)NC2CCCCC2)nc2ccccc12`, the Potency was 14.6 µM (active).

As to `CN(C)CCOCCOc1ccc(Cl)c2ccccc12`, the Potency is 20.6 µM (active).

On to `COC(=O)[C@]12CCCCC=C1N(Cc1ccc(Cl)cc1Cl)C(=O)[C@H](CC(=O)NCc1cccc3ccccc13)C2`, for which the Potency entry was “inactive”.

Turning to `O=C(O)CSc1nnc(-c2ccc3c(c2)OCO3)n1-c1ccccc1`, the Potency entry was “inactive”.

`CSc1nnc(NC(=O)c2nc(S(=O)(=O)Cc3ccc(C)cc3)ncc2Cl)s1`: the Potency is 6.51 µM (active).

Take `O=C(Oc1ccc(-c2nc(-c3ccccn3)no2)cc1)c1ccccc1`: the Potency is 2.31 µM (active).

`COc1ccc(/C=N/NC(=O)c2ccccc2)cc1OS(=O)(=O)c1ccccc1`: the Potency is 20.6 µM (active).

In the case of `Cc1nc(C(F)(F)F)ccc1C(=O)N1CCC1(C)C(=O)NS(=O)(=O)c1ccccc1` (configuration not stated), the Potency result was “inactive”.

As to `CCC(=O)N1CCN(c2ccccc2NC(=O)COc2cccc(C)c2C)CC1`, the Potency entry is “inactive”.

For the compound `O=C(Oc1ccc([N+](=O)[O-])cc1)c1ccc2ccccc2n1`, the Potency result was “inactive”.

For `Nc1[nH]c(C(=O)c2ccccc2)c(-c2ccncc2)c1C(=O)NCc1cccc2ccccc12`, the Potency result was “inactive”.

Consider `O=C(OCc1cn([C@H]2C[C@H](c3ccccc3)N(C(=O)c3cccs3)C[C@@H]2O)nn1)c1ccccc1`, for which the Potency entry was “inactive”.

Regarding `COc1ccc(CNC(=O)C2CC(c3ccc(C(F)(F)F)cc3)=NO2)cc1` (configuration not stated), the Potency result is “inactive”.

As for `CC(C)CCNC(=O)c1[nH]c(C(F)(F)F)nc1-c1ccccc1`, the Potency result is “inactive”.

As to `CCc1ccc(CNC(=O)C2CC(=O)N(CCc3ccc(C)cc3)C2)cc1` (configuration not stated), the Potency result was “inactive”.

In the case of `CC1(c2cccc(Br)c2)NC(=O)N(CC(=O)NCCC2=CCCCC2)C1=O` (configuration not stated), the Potency entry was “inactive”.

Take `COc1ccc(CNC(=O)CCn2cccc2)cc1`: the Potency entry was “inactive”.

For `Cc1cc(NC(=O)CCC(=O)N(c2ccccc2)C(C(=O)NC2CCCC2)c2ccncc2)no1` (configuration not stated), the Potency entry was “inactive”.

In the case of `COc1ccc(OC)c(S(=O)(=O)n2c([N+](=O)[O-])cnc2C)c1`, the Potency result was “inactive”.

`COC(=O)[C@]12CCCCC=C1N(Cc1cccc3ccccc13)C(=O)[C@H](CC(=O)N1CCOCC1)C2`: the Potency entry is “inactive”.

In the case of `CCCCC(=O)N(C)c1c(CC)nc2c(OCc3ccc(S(C)(=O)=O)cc3)cccn12`, the Potency result was “inactive”.

On to `O=C(CSc1ccc(Cl)cc1)NC1CC1`, for which the Potency entry is “inactive”.

For the compound `N=C1C(c2nc3ccccc3s2)=C(O)CN1NC(=O)c1ccc([N+](=O)[O-])cc1`, the Potency was 20.6 µM (active).

With `COc1cc2ccc(C(C)=O)c(O)c2cc1OC`, the Potency entry was “inactive”.

For `COc1ccc(C)c(Cn2c(-c3nonc3N)nc3ccccc32)c1`, the Potency is 5.17 µM (active).

For `CC1(C(=O)NS(=O)(=O)C2CC2)CCCN(C(=O)CSc2ccccc2)C1` (configuration not stated), the Potency result is “inactive”.

For the compound `Cc1ccc(S(=O)(=O)N2C[C@H]3C(=O)C[C@@H](c4cccc5ccccc45)N(S(=O)(=O)c4ccc(C)cc4)[C@H]3C[C@H]2c2ccc(Cl)cc2)cc1`, the Potency result was “inactive”.

For `Cc1ccc2nc(N(CCN(C)C)C(=O)C3=COCCO3)sc2c1`, the Potency result was “inactive”.

As for `CCNC(=O)C1CCCN(C(=O)c2ccc(OC)cc2OC)CC1` (configuration not stated), the Potency result is “inactive”.

Turning to `OC[C@@H]1CN(Cc2cccs2)C[C@H](n2cnc3c(Nc4ccccc4)ncnc32)O1`, the Potency entry was “inactive”.
